High-throughput results as filed in PubChem BioAssay.
IDE exosite inh: exo-site inhibitors of human IDE, primary screen, biochemical, fluorescence anisotropy, probe displacement | Insulin-degrading enzyme (Homo sapiens), P14735 | z-score at 20 µM | 17,000 tested, 6.3% active | purified IDE, FL-6b probe fluorescence polarization; stronger effect = lower value;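 active = z-score of -3 or lower, meaning strong loss of probe binding signal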;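 also: His-tagged human IDE residues 42-1019 made in E. coli with 30 nM FL-6b probe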
A number is an active result; ! = not active in a repeat. Shown is part of a subset that was picked to be rich in hits.

`Cc1cccc(-c2ccc([C@H]3[C@H]4CN(C(=O)c5cnccn5)CC(=O)N4[C@H]3CO)cc2)c1` gave IDE exosite inh -5.35.
N#C[C@@H]1[C@@H](c2ccc(-c3ccccc3F)cc2)[C@H](CO)N1C(=O)C1CC1 was read as IDE exosite inh -3.11.
Screening CN1C(=O)c2cc(NC(=O)c3cccc(Cl)c3)ccc2OC[C@@H]2O[C@@H](CC(=O)NC3CCCCC3)CC[C@H]21 returned IDE exosite inh inactive.
`COc1ccccc1-c1ccc([C@H]2[C@@H](CO)N[C@@H]2CNC(=O)C2CC2)cc1` gave IDE exosite inh -4.2.
Screening O=S(=O)(c1cccc(F)c1)N1CC[C@@H]2[C@H]1c1cc(C#Cc3ccccc3F)ccc1N[C@@H]2CO returned IDE exosite inh inactive.
Screening Cc1ccc(-c2ccc([C@H]3[C@@H](CO)N4C(=O)CN(C(=O)Nc5ccc(F)cc5)C[C@H]34)cc2)cc1 returned IDE exosite inh inactive.
CCCNC(=O)N1CC(=O)N2[C@H](C1)[C@@H](c1ccc(C#Cc3cccc(OC)c3)cc1)[C@@H]2CO was read as IDE exosite inh inactive.
Screening CCCN1C[C@H](C)[C@@H](OC)CN(C)C(=O)c2cc(NC(=O)Nc3cccc(F)c3)ccc2OC[C@H]1C returned IDE exosite inh inactive.
Screening O=C(c1ccncc1)N1CC(=O)N2[C@H](CO)[C@H](c3ccc(-c4ccccc4)cc3)[C@@H]2C1 returned IDE exosite inh inactive.
`CO[C@@H]1CN(C)C(=O)c2cc(NC(=O)NC(C)C)ccc2OC[C@@H](C)N(C(=O)CN(C)C)C[C@H]1C` gave IDE exosite inh inactive.
Screening COCC(=O)Nc1ccc2c(c1)C(=O)N(C)[C@H]1CC[C@@H](CC(=O)NCCCN(C)C)O[C@H]1CO2 returned IDE exosite inh inactive.
`CC[C@@H]1C/C=C\C[C@H](c2ccc(OC)cc2OC)NC(=O)[C@@H](C)CC(=O)N1` gave IDE exosite inh inactive.
Screening O=C(c1cccc(F)c1)N1CC(=O)N2[C@@H](CO)[C@@H](c3ccc(C4=CCCC4)cc3)[C@@H]2C1 returned IDE exosite inh inactive.
`Cc1ccc(-c2ccc(C3[C@@H]4CN(S(=O)(=O)c5ccccc5)C[C@H]3N4)cc2)cc1` (some centres not stated) gave IDE exosite inh inactive.
COc1ccc(-c2ccc([C@@H]3[C@@H](CO)N(C(=O)C4CCCC4)[C@H]3C#N)cc2)cc1 was read as IDE exosite inh inactive.
CN(C)CC(=O)N1[C@H](C#N)[C@@H](c2ccc(-c3ccccc3F)cc2)[C@@H]1CO was read as IDE exosite inh inactive.
Cc1ccc(-c2ccc([C@@H]3[C@@H](CO)N4C(=O)CN(C(=O)c5cccnc5)C[C@@H]34)cc2)cc1 was read as IDE exosite inh -3.6.
`CC[C@@H]1C/C=C\CCNC(=O)C[C@H](c2ccccc2)C(=O)N1` gave IDE exosite inh inactive.
Screening CO[C@@H](CN(C)S(=O)(=O)c1ccc(C)cc1)[C@@H](C)CN(C(=O)Nc1ccccc1F)[C@@H](C)CO returned IDE exosite inh inactive.
Screening CCCNC(=O)N1CC2(C1)[C@@H](c1ccccc1)[C@H](CO)N2CC1CCOCC1 returned IDE exosite inh inactive.
CCCC#Cc1ccc([C@H]2[C@@H](CO)N3C(=O)CN(S(=O)(=O)Cc4ccccc4)C[C@H]23)cc1 was read as IDE exosite inh inactive.
Screening O=C(C[C@@H]1CC[C@@H]2[C@H](COC[C@H](O)CN2C(=O)c2cnccn2)O1)N1CCN(c2ccccc2)CC1 returned IDE exosite inh inactive.
C/C=C/c1ccc([C@@H]2[C@H](CO)N3CCCCN(C(=O)CN(C)C)C[C@@H]23)cc1 was read as IDE exosite inh inactive.
CO[C@@H]1CN(C)C(=O)c2ccc(NC(=O)Nc3ccccc3)cc2OC[C@@H](C)N(C(=O)CC2CC2)C[C@@H]1C was read as IDE exosite inh inactive.
For CCCC#Cc1ccc([C@H]2[C@@H](CO)N(C(C)=O)[C@H]2CN(C)S(C)(=O)=O)cc1 the results were IDE exosite inh inactive.
For CCC(=O)N1[C@H](CNC(C)=O)[C@H](c2ccc(-c3ccc(F)cc3)cc2)[C@@H]1CO the results were IDE exosite inh inactive.
`Cc1ccccc1-c1ccc([C@@H]2[C@H]3CN(S(C)(=O)=O)CCCCN3[C@H]2CO)cc1` gave IDE exosite inh -5.16.
Screening Cc1ccccc1S(=O)(=O)N1C[C@@H](O)COC[C@@H]2O[C@H](CC(=O)N3CCCCC3)CC[C@H]21 returned IDE exosite inh inactive.
O=C(C1CCCC1)N1CC(=O)N2[C@@H](CO)[C@H](c3ccc(Br)cc3)[C@@H]2C1 was read as IDE exosite inh inactive.
For O=C(c1ccncc1)N1C[C@H]2[C@@H](c3ccccc31)[C@@H](CO)N2Cc1ccccc1F the results were IDE exosite inh inactive.
Screening CC1C=NC(S(=O)(=O)N2CC[C@H]3[C@@H](CO)N(C)c4ccc(C5=CCCCC5)cc4[C@H]32)=N1 (some centres not stated) returned IDE exosite inh inactive.
